From PubChem BioAssay (Tox21)
Records with an inconclusive call do not appear. Active and inactive are the calls of the source. Unless noted, the call rests on the fitted dose curve; in most records, active means well fitted curve in the direction sought with a large enough effect in the repeat runs; inconclusive means weak or mixed curves; inactive means no such curve, though single readings can be large; an effect the other way counts as inactive or inconclusive.

Key:
[1] = qHTS assay to identify small molecule antagonists of the estrogen related receptor (ERR) signaling pathway from Tox21 library - cell viability counter screen (AID 1224834); further: nearly all actives have a fitted effect of over 30% in size; further: potency means the concentration at half of the fitted maximal effect
In short: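 Counter screen run in ERR cells (2,000 cells/well): cells pre-incubated 6 h, then treated with compounds for 17.5 h at 37 C. Fluorescence was read 30 min after CellTiter-Fluor addition.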

[2] = target: Luciferin 4-monooxygenase (Photinus pyralis) (UniProt P08659); experiment: qHTS assay to identify small molecule inhibitors of firefly luciferase (AID 1224835); further: nearly all actives have a fitted effect of over 25% in size; further: potency means the concentration at half of the fitted maximal effect
In short: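 Biochemical qHTS: compounds run as interplate titrations against purified firefly enzyme, with D-luciferin and ATP each at its KM concentration. Light output recorded by CCD imaging.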

[3] = qHTS assay to identify small molecule agonists of the constitutive androstane receptor (CAR) signaling pathway - cell viability counter screen (AID 1224836); further: nearly all actives have a fitted effect of over 45% in size; further: potency means the concentration at half of the fitted maximal effect
In short: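 Using CellTiter-Fluor, viability of HepG2 cells harbouring hCAR and CYP2B6-2.2kb was measured following 23 h incubation with a 15-concentration compound series plus PK11195 (0.75 uM final).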

[4] = qHTS assay to identify small molecule antagonists of the constitutive androstane receptor (CAR) signaling pathway - cell viability counter screen (AID 1224837); further: nearly all actives have a fitted effect of over 45% in size; further: potency means the concentration at half of the fitted maximal effect
In short: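 CITCO at 50 nM final was added alongside compounds (15 concentrations) to double-stable hCAR/CYP2B6-2.2kb HepG2 cells. Following 23 hr at 37 C, cell viability was quantified by CellTiter-Fluor fluorescence intensity.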

[5] = target: Nuclear receptor subfamily 1 group I member 3 (Homo sapiens) (UniProt Q14994); experiment: qHTS assay to identify small molecule agonists of the constitutive androstane receptor (CAR) signaling pathway (AID 1224839); further: nearly all actives have a fitted effect of over 15% in size; further: potency means the concentration at half of the fitted maximal effect; on activation: series mostly up to about 92 µM
In short: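 Double-stable HepG2 cells (hCAR, CYP2B6-2.2kb) seeded 4 h before compound addition. Exposure 24 h with 0.75 uM PK11195 final. Luciferase detected by ONE-Glo.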

[6] = qHTS assay to identify small molecule antagonists of the estrogen related receptor signaling pathway with the pleiotropic PPARgamma coactivator (PGC) from Tox21 10K library - cell viability counter screen (AID 1224840; active means well fitted cell-killing curve with a large enough effect in the repeat runs, not every such curve was filed as active; further: nearly all actives have a fitted effect of over 40% in size; further: potency means the concentration at half of the fitted maximal effect)
In short: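 Readout: fluorescence intensity from CellTiter-Fluor after 30 min at 37 C/5% CO2. Preceded by 17.5 h treatment of PGC/ERR cells with DMSO-dissolved compounds, added 6 h post-seeding.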

[7] = qHTS assay to identify small molecule agonists of the hypoxia (HIF-1) signaling pathway - cell viability counter screen (AID 1224844; calls by dose curve; further: nearly all actives have a fitted effect of over 50% in size; further: potency means the concentration at half of the fitted maximal effect)
In short: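 In this counter screen, HRE-bla ME-180 cell viability after 17 hrs of compound exposure at 37C was read by CellTiter-Glo luminescence, multiplexed with the beta-lactamase reporter measurement.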

[8] = qHTS assay to identify small molecule agonists of H2AX (AID 1224845; active means well fitted activation curve with a large enough effect in the signal ratio in the repeat runs, not every such curve was filed as active; the % refers to the signal ratio; further: potency means the concentration at half of the fitted maximal effect)
In short: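 Wild-type CHO-K1 cells, plated overnight, exposed 3hr at 37C to 15 concentrations (0.76% DMSO final). Lysed, then HTRF anti-pH2AX (S139) cryptate and anti-H2AX-d2 antibodies, 24 hr room temperature; 665/620 nm emission read.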

[9] = qHTS assay to identify small molecule agonists of the hypoxia (HIF-1) signaling pathway (AID 1224846; active means well fitted activation curve with a large enough effect in the signal ratio in the repeat runs, not every such curve was filed as active; the % refers to the signal ratio)
In short: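 ME-180 HRE-bla reporter cells; compounds in DMSO, 17 h at 37C; read-out beta-lactamase via CCF4-AM FRET.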

[10] = qHTS assay to identify small molecule agonists of H2AX - cell viability counter screen (AID 1224847; calls by dose curve; further: nearly all actives have a fitted effect of over 30% in size; further: potency means the concentration at half of the fitted maximal effect)
In short: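 Quantitative HTS viability measurement: CHO-K1 wild-type cells in serum (10% FBS) medium, short 3 hr drug exposure at 37C with 0.76% DMSO, CellTiter-Glo luminescent detection.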

[11] = qHTS assay to identify small molecule agonists of the estrogen related receptor signaling pathway with the pleiotropic PPARgamma coactivator (PGC) from Tox21 10K library (AID 1224842); further: nearly all actives have a fitted effect of over 15% in size
In short: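 PGC/ERR reporter cell line, 2,000 cells per well, incubated 6 h at 37 C before 23 nL compound in DMSO was added. After 18 h at 37 C, One-Glo luminescence read following 30 min at room temperature.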

[12] = qHTS assay to identify small molecule antagonists of the estrogen related receptor signaling pathway with the pleiotropic PPARgamma coactivator (PGC) from Tox21 10K library (AID 1224841; call rule not given here; further: actives are mostly falling curves and most rising ones were filed inactive; nearly all actives have a fitted effect of over 50% in size; further: potency means the concentration at half of the fitted maximal effect)
In short: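 One-Glo luminescence, measured after half an hour at room temperature, quantified reporter output of PGC/ERR cells. These had been plated at 2,000 per well, incubated 6 h, dosed with compounds in DMSO, then kept 18 h at 37 C.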

[13] = target: Thyrotropin receptor (Homo sapiens) (UniProt P16473); experiment: qHTS assay to identify small molecule agonists of the thyroid stimulating hormone receptor (TSHR) signaling pathway (AID 1224843; calls by dose curve; further: nearly all actives have a fitted effect of over 45% in size; further: potency means the concentration at half of the fitted maximal effect)
In short: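 HEK293/TSHR, 800 cells/well; cpd 30 min RT; add cAMP-d2 + anti-cAMP-cryptate, 1 h RT; fluorescence read on plate reader. 15-pt titration, n=3.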

[14] = target: Nuclear receptor subfamily 1 group I member 3 (Homo sapiens) (UniProt Q14994); experiment: qHTS assay to identify small molecule antagonists of the constitutive androstane receptor (CAR) signaling pathway (AID 1224838); further: nearly all actives have a fitted effect of over 40% in size; further: potency means the concentration at half of the fitted maximal effect
In short: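 Inhibition of CITCO-driven (50 nM final) CYP2B6 reporter expression is measured in HepG2 cells stably carrying hCAR. Fifteen compound concentrations are applied for 24 h at 37 C, followed by luciferase luminescence.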

Measured: Potency

Thyrotropin receptor (Homo sapiens), sequence (P16473 whole entry, looked up): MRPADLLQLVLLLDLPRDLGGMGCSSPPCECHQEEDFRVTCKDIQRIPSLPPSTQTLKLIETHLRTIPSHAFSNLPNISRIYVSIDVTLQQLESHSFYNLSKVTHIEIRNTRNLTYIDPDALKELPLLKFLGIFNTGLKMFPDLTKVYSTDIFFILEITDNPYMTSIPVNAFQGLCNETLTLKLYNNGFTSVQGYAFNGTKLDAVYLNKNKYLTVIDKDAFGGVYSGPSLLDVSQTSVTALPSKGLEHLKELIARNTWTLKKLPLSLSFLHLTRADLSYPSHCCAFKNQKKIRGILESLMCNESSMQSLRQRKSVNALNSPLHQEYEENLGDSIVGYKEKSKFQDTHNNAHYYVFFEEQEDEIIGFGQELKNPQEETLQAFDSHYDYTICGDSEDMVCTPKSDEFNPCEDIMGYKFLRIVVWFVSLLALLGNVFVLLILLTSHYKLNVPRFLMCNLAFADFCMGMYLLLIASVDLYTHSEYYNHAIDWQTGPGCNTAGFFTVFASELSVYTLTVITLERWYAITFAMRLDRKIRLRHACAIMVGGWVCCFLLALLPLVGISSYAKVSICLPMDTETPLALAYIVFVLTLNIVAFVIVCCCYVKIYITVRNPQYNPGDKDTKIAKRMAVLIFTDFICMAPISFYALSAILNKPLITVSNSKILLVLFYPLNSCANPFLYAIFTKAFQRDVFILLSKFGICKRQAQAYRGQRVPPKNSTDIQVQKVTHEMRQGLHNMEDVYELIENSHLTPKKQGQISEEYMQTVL
Nuclear receptor subfamily 1 group I member 3 (Homo sapiens), sequence (Q14994 whole entry, looked up): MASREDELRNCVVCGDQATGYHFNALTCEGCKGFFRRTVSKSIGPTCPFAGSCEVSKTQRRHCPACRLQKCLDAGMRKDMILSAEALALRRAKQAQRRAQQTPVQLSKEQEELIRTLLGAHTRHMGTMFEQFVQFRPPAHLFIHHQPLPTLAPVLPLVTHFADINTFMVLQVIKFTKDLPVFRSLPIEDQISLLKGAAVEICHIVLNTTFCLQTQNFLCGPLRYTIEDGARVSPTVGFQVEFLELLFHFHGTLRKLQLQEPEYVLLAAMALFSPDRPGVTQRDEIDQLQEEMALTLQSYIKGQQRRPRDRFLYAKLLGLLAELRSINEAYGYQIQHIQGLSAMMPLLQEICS
Luciferin 4-monooxygenase (Photinus pyralis), sequence (P08659 whole entry, looked up): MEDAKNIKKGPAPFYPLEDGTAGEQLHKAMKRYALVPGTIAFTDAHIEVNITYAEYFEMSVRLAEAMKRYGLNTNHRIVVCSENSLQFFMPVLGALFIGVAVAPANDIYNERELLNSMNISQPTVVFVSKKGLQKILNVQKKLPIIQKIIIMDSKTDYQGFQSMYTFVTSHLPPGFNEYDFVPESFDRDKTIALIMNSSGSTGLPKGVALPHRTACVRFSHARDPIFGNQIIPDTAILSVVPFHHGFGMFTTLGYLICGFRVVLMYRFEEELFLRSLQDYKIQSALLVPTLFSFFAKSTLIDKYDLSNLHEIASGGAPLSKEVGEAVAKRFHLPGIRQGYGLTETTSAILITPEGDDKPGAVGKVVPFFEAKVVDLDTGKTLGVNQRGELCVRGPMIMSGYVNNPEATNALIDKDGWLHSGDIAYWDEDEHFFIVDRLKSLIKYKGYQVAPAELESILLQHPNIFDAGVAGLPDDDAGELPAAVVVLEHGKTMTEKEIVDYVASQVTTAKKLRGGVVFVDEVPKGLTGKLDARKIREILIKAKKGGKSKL

O=C1OC(=O)c2cc(-c3ccc4c(c3)C(=O)OC4=O)ccc21
not listed: [11] | [12] | [13] | [14]
inactive: all other assays above

CCc1cccc(CC)c1
not listed: [5] | [10] | [12] | [13] | [14]
inactive: all other assays above

Nc1cc([N+](=O)[O-])ccc1Cl
not listed: [10] | [14]
inactive: all other assays above

C=CC(=O)O[C@H]1C[C@@H]2CC[C@@]1(C)C2(C)C
not listed: [8] | [12] | [13] | [14]
inactive: all other assays above

C=CC(C)(C)O
inactive: [1] | [2] | [3] | [4] | [14] | [5] | [6] | [7]

C1=CCCC1
not listed: [5] | [10] | [11] | [12] | [14]
inactive: all other assays above

CCOC=C(C(=O)OCC)C(=O)OCC
not listed: [11] | [12] | [14]
inactive: all other assays above

C/C(=N\[Si](C)(C)C)O[Si](C)(C)C
not listed: [8] | [9] | [11] | [12] | [13]
inactive: all other assays above

C1CCSC1
not listed: [5] | [8] | [9] | [12] | [14]
inactive: all other assays above

CC(=O)CC(N)=O
inactive: [1] | [2] | [3] | [4] | [6] | [7]

CN(C/C=C/c1ccccc1)Cc1cccc2ccccc12
active: [8] 55.2 µM | [10] 43.8 µM
inactive: [1] | [2] | [3] | [6] | [13] | [7]

COc1c(Br)cc(Br)c(C)c1Br
inactive: [1] | [2] | [3] | [4] | [6] | [13] | [7] | [10]

CCCCC/C=C\C=C\C(=O)OCC
inactive: [2] | [10]
active: [1] 71.5 µM | [7] 51 µM

CN(C[C@@H](CC[N+]12CCC(C3CCCCC3)(CC1)CC2)c1ccc(Cl)c(Cl)c1)C(=O)c1cc(C(F)(F)F)cc(C(F)(F)F)c1
active: [1] 48.6 µM | [4] 68.6 µM | [6] 30.6 µM | [7] 19.5 µM | [10] 50.5 µM
inactive: [2] | [5] | [12] | [8]

O=C(Nc1ccccc1)c1cc(Cl)ccc1O
active: [1] 15.4 µM | [2] 3.99 µM | [3] 24.3 µM | [6] 17.2 µM | [10] 25.3 µM
inactive: [11] | [13] | [7] | [8]

CC(C)=CCC[C@H](C)CC=O
not listed: [5] | [9] | [11] | [12] | [14]
inactive: all other assays above

CN(C)CCOc1ccc(/C(=C(/CCCl)c2ccccc2)c2ccccc2)cc1
inactive: [2] | [5] | [11] | [13]
active: [1] 51 µM | [6] 57.2 µM | [7] 40.9 µM | [10] 94.3 µM

CC(C)c1ccc2sc3ccccc3c(=O)c2c1
active: [2] 1.59 µM | [10] 50.5 µM
inactive: [1] | [3] | [4] | [6] | [7]

CCN(CC)c1ccc(N=Nc2ccccc2)cc1
active: [1] 24.3 µM | [2] 0.502 µM | [5] 13.7 µM | [10] 113 µM
inactive: [13]

C=C(C)C1CCC(C)CC1O (stereo not drawn)
not listed: [5] | [9] | [11] | [12] | [14]
inactive: all other assays above

O=C1C=CC(=O)N1c1cccc(N2C(=O)C=CC2=O)c1
inactive: [5] | [11] | [8]
active: [1] 54.5 µM | [3] 61.1 µM | [4] 61.1 µM | [14] 61.1 µM | [6] 34.4 µM | [12] 77 µM | [13] 5.45 µM | [7] 11 µM | [10] 45 µM

O=C(CCCCCCCCc1cccnc1)N1CCC(C=C(c2ccccc2)c2ccccc2)CC1
inactive: [2] | [11] | [8]
active: [1] 54.5 µM | [7] 13.8 µM | [10] 50.5 µM

c1ccc(C[P+](c2ccccc2)(c2ccccc2)c2ccccc2)cc1
active: [1] 21.7 µM | [3] 30.6 µM | [12] 3.44 µM | [10] 101 µM
inactive: [2] | [5] | [11] | [7]

COc1cccc(-c2ccc(/C=C\CN3CCCCCC3)cc2Cl)c1
inactive: [1] | [2] | [3] | [5] | [12] | [11]
active: [6] 54.2 µM | [10] 89.3 µM
